Common to all, as to assay: DAPPL (digital affinity profiling via proximity ligation, sequencing); 10 mM Tris-HCl pH 7.5, 50 mM NaCl, 1 mM DTT, 4% glycerol, room temperature, 30 min; GST-TFs on glutathione beads, 16-mer random dsDNA library, 0.1% formaldehyde crosslink after washing; high values mean tight binding
Settings in all cases: protein: recombinant; tags: N-terminal GST; dsDNA, one strand shown

The target of test [1] is T1, ERF (Homo sapiens, UniProt P50548 1-548).
T1 sequence: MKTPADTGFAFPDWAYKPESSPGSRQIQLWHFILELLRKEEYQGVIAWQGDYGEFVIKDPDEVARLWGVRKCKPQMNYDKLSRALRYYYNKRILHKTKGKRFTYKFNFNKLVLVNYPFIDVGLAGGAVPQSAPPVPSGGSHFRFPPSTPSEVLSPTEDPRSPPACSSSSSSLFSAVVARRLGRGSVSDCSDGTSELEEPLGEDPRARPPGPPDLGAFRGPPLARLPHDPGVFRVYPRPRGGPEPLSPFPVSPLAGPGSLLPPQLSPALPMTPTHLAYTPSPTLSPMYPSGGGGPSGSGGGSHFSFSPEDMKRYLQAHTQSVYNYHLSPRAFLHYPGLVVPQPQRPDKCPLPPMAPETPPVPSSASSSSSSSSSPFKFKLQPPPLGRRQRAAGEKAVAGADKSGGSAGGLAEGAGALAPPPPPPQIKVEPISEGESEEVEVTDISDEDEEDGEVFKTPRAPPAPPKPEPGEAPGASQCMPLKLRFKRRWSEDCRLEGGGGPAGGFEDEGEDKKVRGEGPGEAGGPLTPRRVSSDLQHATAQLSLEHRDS
In outline:
(§1)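 Sequencing on an Illumina NextSeq500 followed washing, crosslinking with 0.1% formaldehyde, proximity ligation (BsaI/T4 ligase, 1 h, 37 °C) and PCR amplification of pools that had been incubated for 30 min at room temperature with 200 nmole of a random double-stranded 16-mer DNA library in Tris/NaCl/DTT/glycerol buffer. Each pool held DNA-barcoded human transcription factors, expressed in yeast as GST fusions and captured on glutathione beads, plus a tag-only sample. Binding signal is a hexamer's read frequency for a factor divided by its frequency in the tag-only sample.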

Test [2] has as its target T2, ETV3L (Homo sapiens, UniProt Q6ZN32 1-361).
T2 sequence: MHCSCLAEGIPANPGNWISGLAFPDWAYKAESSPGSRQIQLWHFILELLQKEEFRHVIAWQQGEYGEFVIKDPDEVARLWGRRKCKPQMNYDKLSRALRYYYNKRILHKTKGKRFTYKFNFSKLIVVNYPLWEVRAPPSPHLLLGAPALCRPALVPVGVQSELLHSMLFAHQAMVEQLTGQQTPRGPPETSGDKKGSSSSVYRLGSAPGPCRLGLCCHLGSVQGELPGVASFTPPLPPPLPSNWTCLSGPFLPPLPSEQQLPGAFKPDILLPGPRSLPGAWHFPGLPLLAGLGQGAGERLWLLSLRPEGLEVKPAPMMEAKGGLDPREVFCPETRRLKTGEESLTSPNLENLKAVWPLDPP
In outline:
as §1

In test [3] the target is T3, ETS2 (Homo sapiens, UniProt P15036 1-469).
T3 sequence: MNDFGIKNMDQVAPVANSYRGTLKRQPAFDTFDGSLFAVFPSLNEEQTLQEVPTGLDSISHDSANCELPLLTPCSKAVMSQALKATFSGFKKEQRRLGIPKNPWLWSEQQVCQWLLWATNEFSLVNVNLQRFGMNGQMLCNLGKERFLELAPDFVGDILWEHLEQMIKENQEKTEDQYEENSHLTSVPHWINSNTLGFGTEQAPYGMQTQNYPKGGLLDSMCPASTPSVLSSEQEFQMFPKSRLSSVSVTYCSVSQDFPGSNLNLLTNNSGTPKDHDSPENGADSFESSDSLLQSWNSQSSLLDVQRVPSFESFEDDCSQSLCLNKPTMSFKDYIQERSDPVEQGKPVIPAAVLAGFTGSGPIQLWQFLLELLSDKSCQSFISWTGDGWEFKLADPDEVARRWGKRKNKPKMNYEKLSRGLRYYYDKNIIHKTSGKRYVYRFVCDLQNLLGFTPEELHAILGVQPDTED
In outline:
as §1

The target in test [4] is T4, SPDEF (Homo sapiens, UniProt O95238 1-335).
T4 sequence: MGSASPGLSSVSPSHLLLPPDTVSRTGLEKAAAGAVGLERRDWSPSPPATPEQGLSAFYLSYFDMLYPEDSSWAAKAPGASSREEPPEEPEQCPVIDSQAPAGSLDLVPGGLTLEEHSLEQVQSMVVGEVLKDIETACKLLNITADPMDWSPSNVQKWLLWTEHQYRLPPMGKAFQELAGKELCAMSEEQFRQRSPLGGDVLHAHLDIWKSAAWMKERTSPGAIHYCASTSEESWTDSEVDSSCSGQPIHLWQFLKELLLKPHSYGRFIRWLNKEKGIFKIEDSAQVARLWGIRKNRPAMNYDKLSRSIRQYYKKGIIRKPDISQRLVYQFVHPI
In outline: as §1

In test [5] the target is T5, ETV7 (Homo sapiens, UniProt Q9Y603 1-341).
T5 sequence: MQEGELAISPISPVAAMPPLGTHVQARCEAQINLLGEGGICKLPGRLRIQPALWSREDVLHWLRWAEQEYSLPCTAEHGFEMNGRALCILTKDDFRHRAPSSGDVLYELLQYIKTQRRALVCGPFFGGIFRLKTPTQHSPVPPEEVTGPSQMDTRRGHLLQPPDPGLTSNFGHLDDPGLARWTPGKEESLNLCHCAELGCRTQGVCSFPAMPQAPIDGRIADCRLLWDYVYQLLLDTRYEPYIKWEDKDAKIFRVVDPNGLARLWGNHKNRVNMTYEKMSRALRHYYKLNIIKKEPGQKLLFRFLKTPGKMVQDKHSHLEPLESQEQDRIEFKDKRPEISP
In outline: as §1

Test [6] has as its target T6, ELF5 (Homo sapiens, UniProt Q9UKW6-2 1-255).
T6 sequence: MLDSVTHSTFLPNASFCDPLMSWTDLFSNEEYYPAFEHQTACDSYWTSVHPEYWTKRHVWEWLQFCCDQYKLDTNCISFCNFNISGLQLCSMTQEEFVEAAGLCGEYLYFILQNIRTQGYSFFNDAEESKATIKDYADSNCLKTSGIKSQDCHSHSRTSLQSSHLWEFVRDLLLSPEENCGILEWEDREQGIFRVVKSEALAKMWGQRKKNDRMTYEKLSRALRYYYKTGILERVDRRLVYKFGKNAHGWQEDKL
In outline:
as §1

The target in test [7] is T7, ETV3 (Homo sapiens, UniProt P41162-2 1-143).
T7 sequence: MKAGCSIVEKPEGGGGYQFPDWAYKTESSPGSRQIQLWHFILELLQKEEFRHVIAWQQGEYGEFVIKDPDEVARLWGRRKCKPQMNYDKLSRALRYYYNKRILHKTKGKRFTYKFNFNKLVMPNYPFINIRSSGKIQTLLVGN
In outline:
as §1

Test [8] deals with ETV6 (Homo sapiens, UniProt P41212 1-452). In outline:
as §1

ETV6, sequence (P41212 whole entry): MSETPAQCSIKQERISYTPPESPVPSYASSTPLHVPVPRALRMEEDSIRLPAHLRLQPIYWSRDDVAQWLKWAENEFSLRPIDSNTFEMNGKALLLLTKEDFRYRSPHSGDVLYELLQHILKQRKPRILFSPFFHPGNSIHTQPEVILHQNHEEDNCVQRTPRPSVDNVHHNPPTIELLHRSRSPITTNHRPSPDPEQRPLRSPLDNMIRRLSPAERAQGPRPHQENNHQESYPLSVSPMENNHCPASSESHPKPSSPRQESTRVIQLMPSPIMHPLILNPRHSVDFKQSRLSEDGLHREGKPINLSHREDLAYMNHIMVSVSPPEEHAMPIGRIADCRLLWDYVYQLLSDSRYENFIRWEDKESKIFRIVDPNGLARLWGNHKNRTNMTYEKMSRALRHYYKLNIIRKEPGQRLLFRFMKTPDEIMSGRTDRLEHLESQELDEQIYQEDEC

For the sequence AACCAC, the binding signal in test [1] is 1.18 fold enrichment (6-mer frequency, TF over GST control); in test [2], 1.16 fold enrichment (6-mer frequency, TF over GST control); in test [3] it was 1.14 fold enrichment (6-mer frequency, TF over GST control); in test [4], 1.08 fold enrichment (6-mer frequency, TF over GST control); in test [5], 1.03 fold enrichment (6-mer frequency, TF over GST control); in test [6] it was 1.13 fold enrichment (6-mer frequency, TF over GST control). The binding signal was 1.17 fold enrichment (6-mer frequency, TF over GST control) in test [7] and 1.19 fold enrichment (6-mer frequency, TF over GST control) in test [8].

Turning to AGTTCC, the binding signal in test [1] was 1.73 fold enrichment (6-mer frequency, TF over GST control); in test [2], 2.15 fold enrichment (6-mer frequency, TF over GST control); in test [3], 2.17 fold enrichment (6-mer frequency, TF over GST control); in test [4], 2.56 fold enrichment (6-mer frequency, TF over GST control); in test [5] it was 1.94 fold enrichment (6-mer frequency, TF over GST control); in test [6], 2.79 fold enrichment (6-mer frequency, TF over GST control). Further, the binding signal in test [7] is 2.38 fold enrichment (6-mer frequency, TF over GST control); in test [8], 2.17 fold enrichment (6-mer frequency, TF over GST control).

Turning to GCCTCA, the binding signal was 1.35 fold enrichment (6-mer frequency, TF over GST control) in test [1]; 1.31 fold enrichment (6-mer frequency, TF over GST control) in test [2]; 1.13 fold enrichment (6-mer frequency, TF over GST control) in test [3]; 1.16 fold enrichment (6-mer frequency, TF over GST control) in test [4]; 1.24 fold enrichment (6-mer frequency, TF over GST control) in test [5]; 1.15 fold enrichment (6-mer frequency, TF over GST control) in test [6]. The binding signal in test [7] was 1.19 fold enrichment (6-mer frequency, TF over GST control); in test [8] it was 1.18 fold enrichment (6-mer frequency, TF over GST control).

Consider ACGAAC, for which the binding signal in test [1] is 1.05 fold enrichment (6-mer frequency, TF over GST control); in test [2], 1.07 fold enrichment (6-mer frequency, TF over GST control); in test [3], 1.22 fold enrichment (6-mer frequency, TF over GST control); in test [4] it was 1.13 fold enrichment (6-mer frequency, TF over GST control); in test [5], 1.21 fold enrichment (6-mer frequency, TF over GST control); in test [6] it was 1.09 fold enrichment (6-mer frequency, TF over GST control). Besides, the binding signal in test [7] is 1.04 fold enrichment (6-mer frequency, TF over GST control); in test [8] it was 1.1 fold enrichment (6-mer frequency, TF over GST control).

With CCATCA, the binding signal in test [1] was 1.29 fold enrichment (6-mer frequency, TF over GST control); in test [2], 1.19 fold enrichment (6-mer frequency, TF over GST control); in test [3] it was 1.17 fold enrichment (6-mer frequency, TF over GST control); in test [4], 1.12 fold enrichment (6-mer frequency, TF over GST control); in test [5], 1.25 fold enrichment (6-mer frequency, TF over GST control); in test [6], 1.12 fold enrichment (6-mer frequency, TF over GST control). Besides, the binding signal in test [7] was 1.12 fold enrichment (6-mer frequency, TF over GST control); in test [8], 1.05 fold enrichment (6-mer frequency, TF over GST control).

With ATTGCC, the binding signal in test [1] was 1.15 fold enrichment (6-mer frequency, TF over GST control); in test [2] it was 1.34 fold enrichment (6-mer frequency, TF over GST control); in test [3], 1.25 fold enrichment (6-mer frequency, TF over GST control); in test [4] it was 1.18 fold enrichment (6-mer frequency, TF over GST control); in test [5] it was 1.22 fold enrichment (6-mer frequency, TF over GST control); in test [6], 1.22 fold enrichment (6-mer frequency, TF over GST control). The binding signal was 1.31 fold enrichment (6-mer frequency, TF over GST control) in test [7] and 1.26 fold enrichment (6-mer frequency, TF over GST control) in test [8].

Take ATATTT: the binding signal in test [1] is 1.55 fold enrichment (6-mer frequency, TF over GST control); in test [2], 1.4 fold enrichment (6-mer frequency, TF over GST control); in test [3] it was 1.58 fold enrichment (6-mer frequency, TF over GST control); in test [4] it was 1.54 fold enrichment (6-mer frequency, TF over GST control); in test [5], 1.67 fold enrichment (6-mer frequency, TF over GST control); in test [6], 1.65 fold enrichment (6-mer frequency, TF over GST control). For the same sequence, the binding signal in test [7] is 1.65 fold enrichment (6-mer frequency, TF over GST control); in test [8] it was 1.57 fold enrichment (6-mer frequency, TF over GST control).

Take CTGTCA: the binding signal in test [1] was 1.17 fold enrichment (6-mer frequency, TF over GST control); in test [2] it was 1.22 fold enrichment (6-mer frequency, TF over GST control); in test [3], 1.14 fold enrichment (6-mer frequency, TF over GST control); in test [4], 1.06 fold enrichment (6-mer frequency, TF over GST control); in test [5], 1.12 fold enrichment (6-mer frequency, TF over GST control); in test [6], 1.14 fold enrichment (6-mer frequency, TF over GST control). Further, the binding signal is 1.09 fold enrichment (6-mer frequency, TF over GST control) in test [7] and 1.1 fold enrichment (6-mer frequency, TF over GST control) in test [8].

(Values after PMC7862700, “An all-to-all approach to the identification of sequence-specific readers for epigenetic DNA modifications on cytosine”.)
